# Test results published in paper PMC13494018.
# Unmarked numbers belong to inactive results. How the calls were made is not given here.
# B1: d1r7_design_ppi_869_dldesign_0_cycle0_af2pred (protein)
# chain: GIGDELAKGEEYYRKSIELAKEGNKEEAKKYLEEAEAHYAAAAAAAEAQGNTALAAALRARAKARKEEAEKLIK
# B2: d1r7_design_ppi_871_dldesign_0_cycle1_af2pred (protein)
# chain: AAAAQTALRTAAAMYRSAAEMFEAGKTEDGLAAAKVAADVAANVPANKEFAAKTLKEITEAAKKDPAEAAKIAREAADYLDAQAAA
# B3: d1r7_design_ppi_873_dldesign_0_cycle1_af2pred (protein)
# chain: SESIENQKKASEAMSEAIEAMAKAGFPISERNEVGKLGIEAMRLFQKSPEDPAALEEGKKKLAEVEKRLKEAKAA
# B4: d1r7_design_ppi_889_dldesign_0_cycle1_af2pred (protein)
# chain: SEELDRAGAQTLAEIVGKQAKKVAKAAKELSKEKGGELTPLAEKAEEAAKKAIKLAEEGASAEEIYKAAQEAQDLRLKAKAALKAAKA
# B5: d1r7_design_ppi_937_dldesign_0_cycle1_af2pred (protein)
# chain: GAAAEAAEREAKAALLKEVGAAAARMAPENPRLAAAGALGAARGLAALGYAEEGKAVLEETAAALPDPEEAARLRAAAAAL
# B6: d1r7_design_ppi_941_dldesign_0_cycle0_af2pred (protein)
# chain: AAAAAEAAEYLGKAVEYHKELEEAARRAIEKFGPEVEEEMEELLREAREALAKASQAAIAGDAEKTKEEMEKIKKIRERAKELLEK
# B7: d1r7_design_ppi_941_dldesign_0_cycle1_af2pred (protein)
# chain: AADRAAAAAALGAAVEAYSELVKLAKEAIEKHGPKVAPEMEKLIAEAQKALAAAAKAAIAGDAKAAKAAAEKIKKLKEEAKKLLEE
# B8: d1r8_design_ppi_23_dldesign_0_cycle0_af2pred (protein)
# chain: MEELAEEYIEEARRYAEEAERLAEQAGEAARPLARAARRALELAEENREDLELVKGQAEAARVFLEAARSRLEQLA
# B9: d1r8_design_ppi_80_dldesign_0_cycle0_af2pred (protein)
# chain: AAAEAAAALAAARAALAAVRETLARAERGEATREEAGAAINAGMRTIAALNAVAARIPAAKAEFDALAGEILDAIRALAAAVR
# B10: d1r8_design_ppi_82_dldesign_0_cycle1_af2pred (protein)
# chain: AAAAAKTAAKNVLKAVENFSKNAAAAGKASTPEEAARKLAEIEKFGEAGIAVAAADPEIAKKVKEVVDKAIAELKKAAA
# B11: d1r8_design_ppi_87_dldesign_0_cycle1_af2pred (protein)
# chain: NPLLEEARRAIEEAAKLVKTGTPEEAREALKRAAHELLRLAARSTDQAVAQKLITAAELVAKAAELVLTNPEEALKLVEEAL
# B12: d1r8_design_ppi_128_dldesign_0_cycle0_af2pred (protein)
# chain: EEEVKKAKEEAEKAIEEARETERRYFAEAGRNPANALAYLQAGLEELEKIAKELERKGEEEGGEAGKVYKEAAREIKERRERIAAALS
# B13: d1r8_design_ppi_139_dldesign_0_cycle1_af2pred (protein)
# chain: AMSVGELMEVAKAEGAAVNAAAAALAAKDPAKAAALLDAYRAKVNAIIAEMSRTAIASGDFEAAAAAAAAKIKAAAKETLAALKAIA
# B14: d1r8_design_ppi_140_dldesign_0_cycle0_af2pred (protein)
# chain: DVAAMKKEVEELKKKVEEVAKKAAESPEAQPYVNQAKGNAKSAELAAEGGDVALAKRFLKLAEEAMKKAEALI
# B15: d1r8_design_ppi_150_dldesign_0_cycle1_af2pred (protein)
# chain: SQAALVAAKGALALAKGIKAHVESNPNLPLEELEKLKEQLKTAEEMAKAAEKEAKKAGDKEVLEAAKKALEAIKEAKKALEEAIKKAK
# B16: d1r8_design_ppi_185_dldesign_0_cycle1_af2pred (protein)
# chain: AAQAKALAAEADKLTEKARKLAKEGGDKEEVSKLLAEAAEKYAAAAEADPSTAFEYNARANLARFASQQNLEQAAKVAEAI
# B17: d1r8_design_ppi_218_dldesign_0_cycle1_af2pred (protein)
# chain: PTPEELAAAYREVRELAERAVAGTPEEAKRYAERIAELVARAEERFGPGAGVLLRNVALAVARANPVAYEYVRAAL
# B18: d1r8_design_ppi_233_dldesign_0_cycle0_af2pred (protein)
# chain: DDLEEARELLEEARRLGEQALALVAQNPAARAEGGALMLELLKLQAEARRRAAEYEADPEKAEAAEAYREAAELASQLVRQISQAAV
# B19: d1r8_design_ppi_233_dldesign_0_cycle1_af2pred (protein)
# chain: GALEEAKEKKKEAEEIGKQALALAAQNPASRAQAGALQVELLKLSAEARRKAEEYKADPETREAAKAYEEAAKLASQKIVEVSQALV
# Biological target: CD276, Q5ZPR3
# Sequence (Q5ZPR3 whole entry): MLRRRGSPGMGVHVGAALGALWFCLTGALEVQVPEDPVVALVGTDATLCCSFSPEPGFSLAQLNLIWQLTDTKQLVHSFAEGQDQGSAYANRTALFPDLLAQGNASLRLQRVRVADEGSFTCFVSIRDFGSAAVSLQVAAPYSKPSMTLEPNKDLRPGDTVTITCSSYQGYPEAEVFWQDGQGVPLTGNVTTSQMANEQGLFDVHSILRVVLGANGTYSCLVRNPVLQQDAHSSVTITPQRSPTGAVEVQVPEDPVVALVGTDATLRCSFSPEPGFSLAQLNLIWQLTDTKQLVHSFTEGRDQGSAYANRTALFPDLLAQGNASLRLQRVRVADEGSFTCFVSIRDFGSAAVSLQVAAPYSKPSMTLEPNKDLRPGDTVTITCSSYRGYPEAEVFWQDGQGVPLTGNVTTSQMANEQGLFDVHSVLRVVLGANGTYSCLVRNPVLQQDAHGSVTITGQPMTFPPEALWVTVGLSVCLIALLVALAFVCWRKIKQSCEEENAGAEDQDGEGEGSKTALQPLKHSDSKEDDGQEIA
row,Binder,binding in a display sort
1,B1,not found
2,B2,not found
3,B3,not found
4,B4,not found
5,B5,binds (active)
6,B6,not found
7,B7,not found
8,B8,not found
9,B9,not found
10,B10,not found
11,B11,not found
12,B12,not found
13,B13,not found
14,B14,not found
15,B15,not found
16,B16,not found
17,B17,not found
18,B18,not found
19,B19,not found
